Screening data (PubChem)
Pf growth 48h – inhibits P. falciparum growth in the first generation, 48 h; P. falciparum luciferase growth in erythrocytes, 48 h; Potency, µM (series often up to 28.7 µM), for the others: at the top dose activity change, negative = inhibition, usual class: inhibitors; 310,000 tested, 5.9% active; also: % is scaled to controls: 0 for no effect and ±100 for the full control effect
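Parasite viability was followed by luminescence of a genomically integrated firefly luciferase. Cultures held 0.1% parasitemia at 2% hematocrit (final), incubated under 5% CO2 at 37 C.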
Pf growth 96h – inhibits malaria parasite growth, 96 h. 320,000 tested, 6.9% active. Potency, µM (top dose mostly 28.7 µM), inactives show at the top dose activity change, negative = inhibition, most hits filed as inhibitors. AID 504834. P. falciparum luciferase reporter growth, 96 h; also: % is scaled to controls: 0 for no effect and ±100 for the full control effect
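Compounds incubated with erythrocytes infected by luciferase-expressing P. falciparum (2% hematocrit, 0.05% parasitemia final) for 96 hours, 37 C in 5% CO2. Growth inhibition scored as decreased luciferase luminescence.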
Sm TGR inh – blocks Schistosoma mansoni thioredoxin glutathione reductase | purified TGR, DTNB reduction, TNB absorbance 405 nm | Potency, µM (doses to about 114 µM), for inactives: at the top dose activity change, negative = inhibition, most hits filed as inhibitors | 360,000 tested, 3% active | AID 485364; also: % is scaled to controls: 0 for no effect and ±100 for the full control effect; nearly all actives have a fitted effect of over 60% in size
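TGR 20 nM + NADPH 100 uM (dispensed conc.), cpd preinc 15 min RT; start with NADPH (500 uM addition) then DTNB (15 mM addition). Kinetic TNB absorbance, 405 nm filter. Four-parameter Hill fit across titration.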
NS1 function inh – influenza NS1 inhibition; 270,000 tested, 0.4% active; Potency, µM (highest dose often 46.1 µM), without a hit: at the highest dose activity, positive = more growth; calls by dose curve; also: actives are rising curves; nearly all actives have a fitted effect of over 50% in size
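Compounds were scored for reversing the slow growth caused by influenza A NS1 in S. cerevisiae, measured by optical density at 600 nm. Assay medium contained 2% galactose at pH 6.0; NS1-free yeast of the same strain were the positive control.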
AMA1 RON2 block – disrupts binding of P. falciparum AMA1 to RON2. 360,000 tested, 0.2% active. AlphaScreen AMA1-biotinylated RON2 peptide binding. AID 720542. Potency, µM (highest dose often 58.2 µM), for inactives: at the highest dose activity change, negative = inhibition, hits mostly inhibitors;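 also: 0% = vehicle wells and -100% = peptide control; nearly all actives have a fitted effect of over 45% in size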
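AMA1 (3D7) with his tag at 25 nM final met compounds first, then biotinylated RON2 peptide at 25 nM; detection used donor plus acceptor beads, 10 µg/mL apiece, read by AlphaScreen after 30 min at room temperature.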
An asterisk follows results filed as active; [ ] = dose if it differs, or a comment. The list is not random: actives were taken first. Their share in the collection is about 11%. Unless noted, calls follow the shape of the dose curve; as a rule, active = well fitted curve in the direction sought with a large enough effect; inconclusive = small, poorly fitted or top-dose-only effect, or another doubt; inactive = no such curve, though single readings can be large; an effect the other way counts as inactive or inconclusive. Potency is read from the fitted curve at half-maximal effect.

Screening O=C(CN1C(=O)COc2ccccc21)c1cccc(Cl)c1 returned Pf growth 48h 9.7%, Pf growth 96h inconclusive, Sm TGR inh 1.9%, NS1 function inh -13.2% and AMA1 RON2 block -0.1%.
Screening O=C(c1ccc(-c2nnc(Nc3ccccc3)c3ccccc23)cc1)N1C[C@H]2C[C@H](C1)c1cccc(=O)n1C2 returned Pf growth 48h 13.1µM*, Pf growth 96h 3.7µM*, Sm TGR inh -17.4%, NS1 function inh -20.6% and AMA1 RON2 block 8.0%.
For O=C(NC1=C(Nc2ccc(F)cc2)C(=O)c2ccccc2C1=O)c1ccc(Cl)cc1 the results were Pf growth 48h 0.522µM*, Pf growth 96h 0.37µM*, Sm TGR inh 22.4µM*, NS1 function inh -5.9% and AMA1 RON2 block -10.5%.
For Cc1ccc(CN2CCSc3ccc(C(=O)NCC(C)c4ccccc4)cc32)cc1 (centres undefined) the results were Sm TGR inh 0.9%.
For CCn1nnc2c(=O)oc3ccccc3c21 the results were Pf growth 48h -26.3%, Pf growth 96h 4.15µM*, Sm TGR inh -8.0% and AMA1 RON2 block 23.8%.
Screening C/C(=N\Nc1nccnc1Cl)c1ccc(O)c(C)c1 returned Pf growth 48h 70.2%, Pf growth 96h 122.5%, Sm TGR inh -26.8%, NS1 function inh 1.5% and AMA1 RON2 block 18.4%.
COc1ccc(NS(=O)(=O)c2ccc3c(c2)n(C)c(=O)c(=O)n3C)cc1Cl was read as Sm TGR inh 1.3%.
`O=C(CSc1nnc(CCc2nc3ccccc3[nH]2)n1-c1ccccc1)NCc1ccccc1` gave Pf growth 48h inconclusive, Pf growth 96h 10.4µM*, Sm TGR inh 12.1%, NS1 function inh -15.0% and AMA1 RON2 block 3.1%.
For Cc1cccn2c(=O)c(C(=O)NC3CC(C)CC(C)(C)C3)c(O)nc12 (centres undefined) the results were Pf growth 48h 3.7µM*, Pf growth 96h inconclusive, Sm TGR inh -0.9% and AMA1 RON2 block -4.8%.
For Cc1ccc2oc(=O)c3cc(C(=O)NCCCN4CCCC(C)C4)sc3c2c1 (centres undefined) the results were Pf growth 48h 4.15µM*, Pf growth 96h 20.6%, Sm TGR inh 0.4%, NS1 function inh 9.2% and AMA1 RON2 block 7.0%.
`Cc1ccc(NC(=O)Cc2c[nH]c3ccccc23)cc1S(=O)(=O)N1CCCCCC1` gave Pf growth 48h 13.1µM*, Pf growth 96h 11.7µM*, Sm TGR inh -17.0%, NS1 function inh 22.7% and AMA1 RON2 block -6.9%.
`C=CCNC(=O)C1CCN(c2c([N+](=O)[O-])cc(C(F)(F)F)cc2[N+](=O)[O-])CC1` gave Pf growth 48h 5.22µM*, Pf growth 96h 9.28µM*, Sm TGR inh 2.5%, NS1 function inh -3.5% and AMA1 RON2 block -4.1%.
`COc1ccc(-c2nc(-c3cccnc3)no2)cc1OC` gave Pf growth 48h 64.0%, Pf growth 96h 52.9%, Sm TGR inh 13.4%, NS1 function inh -7.5% and AMA1 RON2 block 5.1%.
For Cc1ccc(C(=O)Nc2cccc(C(F)(F)F)c2)cc1Nc1ncnc2nc[nH]c12 the results were Pf growth 48h 13.1µM*, Pf growth 96h 13.1µM*, Sm TGR inh -14.9%, NS1 function inh 7.5% and AMA1 RON2 block 86.2%.
Screening O=C(c1ccoc1)N1CCC2(CC1)Oc1ccc(F)cc1C(=O)C21CC(c2ccccc2)=NO1 (centres undefined) returned Pf growth 48h inconclusive, Pf growth 96h 11.7µM*, Sm TGR inh inconclusive, NS1 function inh -2.1% and AMA1 RON2 block -14.6%.
Cn1c(=O)c2c(SCC(=O)N3CCc4ccccc43)nc(-c3cccc(F)c3)nc2n(C)c1=O was read as Sm TGR inh 1.3%.
COC(=O)c1ccc(N2CCN(S(=O)(=O)c3ccc(C)cc3)CC2)c([N+](=O)[O-])c1 was read as Pf growth 48h inconclusive, Pf growth 96h inconclusive, Sm TGR inh -19.0%, NS1 function inh 6.9% and AMA1 RON2 block inconclusive.
Screening Cc1cccc(N2C(=O)CC(N3CCN(Cc4ccc(Cl)cc4)CC3)C2=O)c1 (centres undefined) returned Pf growth 48h 15.3%, Pf growth 96h inconclusive, Sm TGR inh 44.7µM*, NS1 function inh 0.9% and AMA1 RON2 block 13.7%.
Screening O=S(=O)(c1ccc(Cl)cc1)c1nnn2c1nc(NC1CCCCC1)c1sccc12 returned Sm TGR inh 0.6%.
